22 molecules from PubChem BioAssay (Tox21) can be followed below.

The nature of test [1]: qHTS assay for small molecules that induce genotoxicity in human embryonic kidney cells expressing luciferase-tagged ATAD5 (AID 651632). Further: nearly all actives have a fitted effect of over 15% in size. Put shortly:
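Increased luciferase signal from ATAD5-tagged reporter cells indicates DNA-damage-driven ATAD5 induction. HEK293T cells are treated for 16 hr at 37C before detection with Amplite.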
On the technique in general: Quantitative high-throughput screening tests each substance at several concentrations.

Test [2] in a line: qHTS assay for small molecule agonists of the p53 signaling pathway - cell viability (AID 651633; calls by dose curve; further: nearly all actives have a fitted effect of over 30% in size; further: potency means the concentration at half of the fitted maximal effect). Put shortly: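 p53RE-bla cells, seeded at 4,000 per well and rested 5 h at 37 C/5% CO2, received compounds in DMSO for 16 h at 37 C. CellTiter-Glo was then added, and luminescence was read after 30 min at room temperature to gauge cytotoxicity.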
Test [3] in a line: qHTS assay for small molecules that induce genotoxicity in human embryonic kidney cells expressing luciferase-tagged ATAD5 - cell viability (AID 651634; calls by dose curve; further: nearly all actives have a fitted effect of over 25% in size; further: potency means the concentration at half of the fitted maximal effect). The gist of the method:
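Cytotoxicity counterscreen in HEK293T cells bearing an ATAD5-luciferase reporter: live-cell protease activity measured by CellTiter-Fluor fluorescence after 15.5 hr compound exposure.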

Test [4] in a line: qHTS assay for small molecule disruptors of the mitochondrial membrane potential - cell viability (AID 720634; calls by dose curve;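 further: human HepG2 liver cancer cells; series mostly up to about 83 µM; nearly all actives have a fitted effect of over 20% in size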). The gist of the method: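 After overnight attachment at 37 C, HepG2 cells received compound or DMSO vehicle for 1 hr. Viability is then taken from ATP-driven luminescence following a 30 min room-temperature CellTiter-Glo step.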
Test [5] is described as follows: qHTS assay to test for compound auto fluorescence at 590 nm (red) in HepG2 cells (AID 720674). Put shortly: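 Intrinsic compound fluorescence in the red window (Ex/Em 540/590 nm) is measured in attached HepG2 cells exposed for 1 hr, DMSO vehicle as baseline, benchmarked to Rose Bengal sodium.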
A short description of test [6]: qHTS assay to test for compound auto fluorescence at 535 nm (green) in HepG2 cells (AID 720675).
Test [7] is described as follows: qHTS assay to test for compound auto fluorescence at 460 nm (blue) in HEK293 cells (AID 720678). Put shortly: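 Blue read-out at excitation 405 nm and emission 460 nm follows overnight compound exposure of HEK293 cells at 37C in 5% CO2. Activity is given as auto fluorescence equivalency to triamterene.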
The nature of test [8]: qHTS assay to test for compound auto fluorescence at 590 nm (red) in HEK293 cells (AID 720679). The gist of the method:
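Red channel, Ex/Em 540/590nm; signal expressed as equivalency to Rose Bengal sodium. HEK293, 2,000 cells/well, 10% dialyzed FBS; 23 nL compound pinned after 4-5 hr attachment; overnight 37C/5% CO2 before reading.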

Results filed as inconclusive are left out. The source made the active and inactive calls. Unless noted, the call rests on the fitted dose curve; in most records, active means well fitted curve in the direction sought with a large enough effect in the repeat runs; inconclusive means weak or mixed curves; inactive means no such curve, though single readings can be large; an effect the other way counts as inactive or inconclusive.

For the molecule `CCN(CC)CCOc1ccc2nc(N(C)C)sc2c1`, the Potency result in test [1], in test [2], in test [3], in test [4], in test [5] and in test [6] was “inactive” each time. Moreover, the Potency result in test [7] and in test [8] was “inactive” in each case.
For the molecule `CC(CC(c1ccccc1)c1ccccc1)NC(C)(C)C` (stereo unspecified), the Potency entry in test [1], in test [2], in test [3], in test [4], in test [5] and in test [6] was “inactive” throughout. The Potency entry in test [7] and in test [8] was “inactive” each time.
For `CN(C)CCOc1ccccc1Cc1ccccc1` (tested in a mixture with another compound), the Potency entry in test [1], in test [2], in test [3], in test [4], in test [5] and in test [6] was “inactive” throughout. Moreover, the Potency result in test [7] and in test [8] was “inactive” in each case.
Consider `CN(C)CC/C=C1/c2ccccc2CSc2ccccc21`, for which the Potency result in test [1], in test [2], in test [3], in test [4], in test [5] and in test [6] was “inactive” in each case. Further, the Potency entry in test [7] and in test [8] was “inactive” in each case.
Take `CN(C)CCCN1c2ccccc2C(C)(C)c2ccccc21`: the Potency entry in test [1], in test [2], in test [3], in test [4], in test [5] and in test [6] was “inactive” in each case. In addition, the Potency result in test [7] and in test [8] was “inactive” each time.
Consider `CCN(CC)CCOc1ccccc1OC`, for which the Potency result in test [1], in test [2], in test [3], in test [4], in test [5] and in test [6] was “inactive” throughout. Moreover, the Potency result in test [7] and in test [8] was “inactive” each time.
Regarding `CCSc1ccc2c(c1)N(CCCN1CCN(C)CC1)c1ccccc1S2`, the Potency result in test [1], in test [2], in test [3], in test [4], in test [5] and in test [6] was “inactive” each time. The Potency entry in test [7] and in test [8] was “inactive” throughout.
Regarding `CN[C@@H]1[C@H](O[C@H]2[C@H](O[C@H]3[C@H](O)[C@@H](O)[C@H](N=C(N)N)[C@@H](O)[C@@H]3N=C(N)N)O[C@@H](C)[C@]2(O)CO)O[C@@H](CO)[C@H](O)[C@H]1O`, the Potency entry in test [1], in test [2], in test [3], in test [4], in test [5] and in test [6] was “inactive” throughout. Also, the Potency result in test [7] and in test [8] was “inactive” each time.
For the molecule `CC(C)(C)C1(O)CCN2CC3c4ccccc4CCc4cccc(c43)C2C1` (stereo unspecified), the Potency result in test [1], in test [3], in test [4], in test [5], in test [6] and in test [7] was “inactive” each time. In test [8], the Potency entry is “inactive”. Moreover, the Potency in test [2] is 13.3 µM (active).
In the case of `CN1CCC(CN2c3ccccc3Sc3ccccc32)C1` (stereo unspecified), the Potency entry in test [1], in test [2], in test [3], in test [4], in test [5] and in test [6] was “inactive” in each case. In addition, the Potency entry in test [7] and in test [8] was “inactive” each time.
With `CCN(CC)CCC(=O)N1c2ccccc2Sc2ccc(C(F)(F)F)cc21`, the Potency result in test [1], in test [2], in test [3], in test [4], in test [5] and in test [6] was “inactive” in each case. For the same molecule, the Potency entry in test [7] and in test [8] was “inactive” each time.
For the molecule `C[C@H](/C=C/[C@H](C)C(C)(C)O)[C@H]1CC[C@H]2/C(=C/C=C3C[C@@H](O)C[C@H](O)C3)CCC[C@]12C`, the Potency result in test [1], in test [3], in test [4], in test [5], in test [6] and in test [7] was “inactive” throughout. In addition, the Potency entry in test [8] is “inactive”. Further, the Potency in test [2] was 8.41 µM (active).
Consider `N[C@H](CCC(=O)O)C(=O)O`, for which the Potency result in test [1], in test [2], in test [3], in test [4], in test [5] and in test [6] was “inactive” throughout. In addition, the Potency result in test [7] and in test [8] was “inactive” in each case.
Consider `CCCCCCCCCCCC(=O)N(CCO)CCO`, for which the Potency result in test [1], in test [2], in test [3], in test [4], in test [5] and in test [6] was “inactive” throughout. Moreover, the Potency entry in test [7] and in test [8] was “inactive” throughout.
`OCCN1CCN(CC/C=C2/c3ccccc3Sc3ccc(Cl)cc32)CC1`: the Potency result in test [1], in test [2], in test [3], in test [4], in test [5] and in test [6] was “inactive” in each case. Further, the Potency result in test [7] and in test [8] was “inactive” throughout.
In the case of `CC(CN1c2ccccc2Sc2ccc(S(=O)(=O)N(C)C)cc21)N(C)C` (stereo unspecified), the Potency result in test [1], in test [2], in test [3], in test [4], in test [5] and in test [6] was “inactive” each time. In addition, the Potency result in test [7] and in test [8] was “inactive” in each case.
As for `CCC(Oc1ccccc1)C(=O)N[C@@H]1C(=O)N2[C@@H]1SC(C)(C)[C@@H]2C(=O)O` (stereo partly specified), the Potency entry in test [1], in test [2], in test [3], in test [4], in test [5] and in test [6] was “inactive” each time. For the same molecule, the Potency entry in test [7] and in test [8] was “inactive” in each case.
Take `C=CC1=C(C)C2=CC3=NC(=C(CC(=O)[O-])C4=NC(=C(C)C4=C([O-])[O-])C=c4[n-]c(c(C)c4CC)=CC1=N2)C(CCC(=O)[O-])C3C.[Cu+2].[Na+].[Na+].[Na+]` (stereo unspecified): the Potency result in test [1], in test [2], in test [4], in test [5], in test [6] and in test [7] was “inactive” in each case. Besides, the Potency result in test [8] was “inactive”. Further, the Potency in test [3] is 23.7 µM (active).
Consider `CC(C)=CCC/C(C)=C/C=C/C(C)=C/C=C/C(C)=C/C=C/C=C(C)/C=C/C=C(C)/C=C/C=C(\C)CCC=C(C)C`, for which the Potency result in test [1], in test [2], in test [3], in test [4], in test [5] and in test [6] was “inactive” throughout. The Potency entry in test [7] and in test [8] was “inactive” throughout.
On to `CC(CN1c2ccccc2Sc2cccnc21)N(C)C` (stereo unspecified), for which the Potency entry in test [1], in test [2], in test [3], in test [4], in test [5] and in test [6] was “inactive” in each case. Besides, the Potency entry in test [7] and in test [8] was “inactive” throughout.
In the case of `CC1(C)S[C@@H]2[C@H](NC(=O)C(N)c3ccccc3)C(=O)N2[C@H]1C(=O)OC1OC(=O)c2ccccc21` (stereo partly specified), the Potency result in test [1], in test [2], in test [3], in test [4], in test [5] and in test [6] was “inactive” in each case. In addition, the Potency entry in test [7] and in test [8] was “inactive” in each case.
Consider `CC(=O)N=c1sc(S(N)(=O)=O)nn1C`, for which the Potency result in test [1], in test [2], in test [3], in test [4], in test [5] and in test [6] was “inactive” in each case. Besides, the Potency result in test [7] and in test [8] was “inactive” throughout.
